For orientation: AC50 means the midpoint of the concentration-response curve, whichever way the signal moves.

Several values for one entry are separate records, joined by “and”; a condition that tells them apart may be missing. Equal entries are not always repeated. Records with an inconclusive call do not appear. Where a structure was tested more than once in an assay, its records may differ in their call. Activity calls are given as the source filed them. Rule for the calls: active = hit-call score of the fitted dose curve at least 0.9, where 1 is the maximum; inconclusive = response in the unintended direction; inactive = score below 0.9.

For test [1], the target named is human Phosphoinositide 3-kinase alpha (PI3Ka), PIK3CA (gene 5290) (UniProt P42336). Description: NVS_ENZ_hPI3Ka: NovaScreen (NVS) Enzymatic Assay for human Phosphoinositide 3-kinase alpha (PI3Ka) (AID 2283196). The gist of the method:
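Recombinant human PI3Kα with fluorescent substrate, 1 h, product separated by electrophoretic mobility shift; 25 uM duplicate screen, hits (e.g., 30% inhibition) retested singly up to 50 uM; loss of signal vs DMSO.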

Test [2] deals with human Protein Tyrosine Phosphatase Receptor Type F (PTPRF), PTPRF (gene 5792) (UniProt P10586). As to the kind of experiment: NVS_ENZ_hPTPRF: NovaScreen (NVS) Enzymatic Assay for human Protein Tyrosine Phosphatase Receptor Type F (PTPRF) (AID 2283213). The gist of the method: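 Cell-free fluorescence enzyme assay with recombinant protein and substrate; product separated by electrophoretic mobility shift. Read 1 h after dosing, single 25 uM duplicate screen, then concentration-response up to 50 uM; loss of signal vs DMSO.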

Test [3] concerns the target human Phosphodiesterase 4A1 (PDE4A1), PDE4A (gene 5141) (UniProt P27815). As to the kind of experiment: NVS_ENZ_hPDE4A1: NovaScreen (NVS) Enzymatic Assay for human Phosphodiesterase 4A1 (PDE4A1) (AID 2283191). The gist of the method: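 Fluorescent substrate turnover by recombinant PDE4A1 read after 1 h by mobility-shift separation. Primary duplicate screen at 25 uM; hits retested in concentration series with a 50 uM maximum, relative to DMSO.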

The target of test [4] is cAMP-dependent protein kinase catalytic subunit alpha (Homo sapiens) (UniProt P17612). Description: NVS_ENZ_hPKA: NovaScreen (NVS) Enzymatic Assay for human Protein Kinase A (PKA) (AID 2283192). The gist of the method:
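Cell-free kinase activity read by fluorescence after mobility-shift separation of substrate and product, 1 h post-dosing. Single-concentration duplicate screen (25 uM) preceded singleton concentration series (top 50 uM); loss of signal versus DMSO.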

Test [5] addresses human Phosphodiesterase 5 (PDE5), PDE5A (gene 8654) (UniProt O76074). As to the kind of experiment: NVS_ENZ_hPDE5: NovaScreen (NVS) Enzymatic Assay for human Phosphodiesterase 5 (PDE5) (AID 2283194). The method in brief: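 Screening began in duplicate at 25 uM, with actives taken into concentration-response. Enzyme activity of recombinant PDE5 toward its substrate was measured at 1 h by fluorescence mobility-shift detection, relative to DMSO controls.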

Test [6] deals with human Phosphodiesterase 10 (PDE10), PDE10A (gene 10846) (UniProt Q9Y233). As to the kind of experiment: NVS_ENZ_hPDE10: NovaScreen (NVS) Enzymatic Assay for human Phosphodiesterase 10 (PDE10) (AID 2283195). The method in brief: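 Fluorescence readout after mobility-shift separation of substrate and product, 1 h reaction with recombinant human enzyme. Single-concentration duplicates at 25 uM, then concentration-response up to 50 uM for chemicals reaching threshold; DMSO baseline.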

For test [7], the target named is human Protein Tyrosine Phosphatase Non-receptor Type 1 (PTPN1), PTPN1 (gene 5770) (UniProt P18031). As to the kind of experiment: NVS_ENZ_hPTPN1: NovaScreen (NVS) Enzymatic Assay for human Protein Tyrosine Phosphatase Non-receptor Type 1 (PTPN1) (AID 2283201). The method in brief: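 Chemicals were first tested in duplicate at 25 uM, and those passing threshold went on to singleton concentration series topping at 50 uM. Recombinant enzyme, specific substrate, product separated by mobility shift, fluorescence read at 1.33 h; activity loss relative to DMSO.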
Chain of human Protein Tyrosine Phosphatase Non-receptor Type 1 (PTPN1), PTPN1 (gene 5770) (P18031 whole entry, looked up): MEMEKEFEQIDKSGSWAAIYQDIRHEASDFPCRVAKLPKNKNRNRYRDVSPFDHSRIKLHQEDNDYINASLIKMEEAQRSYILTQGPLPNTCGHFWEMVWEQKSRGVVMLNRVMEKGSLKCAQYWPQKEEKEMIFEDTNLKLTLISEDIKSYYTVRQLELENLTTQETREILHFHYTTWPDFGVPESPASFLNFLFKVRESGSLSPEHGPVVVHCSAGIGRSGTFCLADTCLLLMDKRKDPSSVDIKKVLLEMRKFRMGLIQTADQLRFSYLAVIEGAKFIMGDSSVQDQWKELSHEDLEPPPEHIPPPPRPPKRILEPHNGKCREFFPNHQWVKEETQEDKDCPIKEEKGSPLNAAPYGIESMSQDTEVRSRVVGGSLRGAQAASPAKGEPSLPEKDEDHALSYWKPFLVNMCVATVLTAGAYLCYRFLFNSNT

The target in test [8] is Tyrosine-protein phosphatase non-receptor type 11 (Homo sapiens) (UniProt Q06124). Description: NVS_ENZ_hPTPN11: NovaScreen (NVS) Enzymatic Assay for human Protein Tyrosine Phosphatase Non-receptor Type 11 (PTPN11) (AID 2283202). The gist of the method: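 Compounds first tested in duplicate at 25 uM; those reaching ~30% inhibition rerun in singleton concentration-response, top 50 uM. Phosphatase activity measured after 0.5 h by fluorescence with mobility-shift separation, relative to DMSO.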
Chain of Tyrosine-protein phosphatase non-receptor type 11 (Homo sapiens) (Q06124 whole entry, looked up): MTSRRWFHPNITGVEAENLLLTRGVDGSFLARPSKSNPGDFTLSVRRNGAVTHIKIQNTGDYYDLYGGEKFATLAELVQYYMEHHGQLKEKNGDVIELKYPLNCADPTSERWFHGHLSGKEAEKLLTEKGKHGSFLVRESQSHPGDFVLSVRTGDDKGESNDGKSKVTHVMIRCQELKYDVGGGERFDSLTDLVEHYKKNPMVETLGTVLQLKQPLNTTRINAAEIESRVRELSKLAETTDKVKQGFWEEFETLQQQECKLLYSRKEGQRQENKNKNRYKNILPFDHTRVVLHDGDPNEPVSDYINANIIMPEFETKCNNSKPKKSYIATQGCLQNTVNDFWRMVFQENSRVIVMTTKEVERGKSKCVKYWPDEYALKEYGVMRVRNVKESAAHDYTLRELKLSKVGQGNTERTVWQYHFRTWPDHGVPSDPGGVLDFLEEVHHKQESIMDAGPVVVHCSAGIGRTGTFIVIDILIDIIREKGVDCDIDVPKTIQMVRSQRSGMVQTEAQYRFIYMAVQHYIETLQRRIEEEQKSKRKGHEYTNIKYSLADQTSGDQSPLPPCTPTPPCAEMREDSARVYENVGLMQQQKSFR

For test [9], the target named is Tyrosine-protein phosphatase non-receptor type 12 (Homo sapiens) (UniProt Q05209). Description: NVS_ENZ_hPTPN12: NovaScreen (NVS) Enzymatic Assay for human Protein Tyrosine Phosphatase Non-receptor Type 12 (PTPN12) (AID 2283204). The gist of the method: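 Single-concentration duplicates (25 uM) preceded singleton concentration-response up to 50 uM for chemicals passing threshold. Cell-free recombinant PTPN12 activity was read 1.33 h after dosing via fluorescence after mobility-shift separation; loss of signal versus DMSO.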

The target in test [10] is Tyrosine-protein phosphatase non-receptor type 13 (Homo sapiens) (UniProt Q12923). Description: NVS_ENZ_hPTPN13: NovaScreen (NVS) Enzymatic Assay for human Protein Tyrosine Phosphatase Non-receptor Type 13 (PTPN13) (AID 2283205). The method in brief:
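Screened first at a single 25 uM in duplicate; compounds passing the threshold (e.g. 30% inhibition) were rerun in concentration series, top 50 uM. Recombinant enzyme, fluorescent substrate, mobility-shift separation, 0.5 h read. Data fitted as inhibition relative to DMSO.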

In test [11] the target is Tyrosine-protein phosphatase non-receptor type 14 (Homo sapiens) (UniProt Q15678). Description: NVS_ENZ_hPTPN14: NovaScreen (NVS) Enzymatic Assay for human Protein Tyrosine Phosphatase Non-receptor Type 14 (PTPN14) (AID 2283206). The gist of the method:
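Fluorescent substrate turnover by recombinant human PTPN14 was measured 0.5 h after compound addition, with substrate and product separated by mobility shift. Single-point screening at 25 uM, then concentration-response up to 50 uM for chemicals meeting threshold (e.g., 30% inhibition).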

In test [12] the target is human Protein Tyrosine Phosphatase Non-receptor Type 4 (PTPN4), PTPN4 (gene 5775) (UniProt P29074). Description: NVS_ENZ_hPTPN4: NovaScreen (NVS) Enzymatic Assay for human Protein Tyrosine Phosphatase Non-receptor Type 4 (PTPN4) (AID 2283208). The method in brief: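 Screened in duplicate at 25 uM, with hits then titrated to a top concentration of 50 uM. Recombinant Sf9-derived PTPN4 turnover was read by fluorescence with electrophoretic separation, 1.33 h after compound addition. DMSO served as baseline.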

Test [13] concerns the target human Protein Tyrosine Phosphatase Non-receptor Type 9 (PTPN9), PTPN9 (gene 5780) (UniProt P43378). As to the kind of experiment: NVS_ENZ_hPTPN9: NovaScreen (NVS) Enzymatic Assay for human Protein Tyrosine Phosphatase Non-receptor Type 9 (PTPN9) (AID 2283209). The gist of the method: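 Sf9-expressed enzyme in a cell-free assay, fluorescence read 1.33 h after dosing with mobility-shift separation of substrate and product. Tested at 25 uM in duplicate, then up to 50 uM; signal loss versus DMSO.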

Test [14] deals with human Protein Tyrosine Phosphatase Non-receptor Type 6 (PTPN6), PTPN6 (gene 5777) (UniProt P29350). As to the kind of experiment: NVS_ENZ_hPTPN6: NovaScreen (NVS) Enzymatic Assay for human Protein Tyrosine Phosphatase Non-receptor Type 6 (PTPN6) (AID 2283210). The gist of the method:
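Recombinant human PTPN6 from SF9 cells, enzyme activity followed by fluorescence after mobility-shift separation of substrate and product at 1.33 h. Chemicals first tested at a single 25 uM in duplicate, then confirmed across concentration series; loss of signal relative to DMSO.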

In test [15] the target is human Protein Tyrosine Phosphatase Receptor Type B (PTPRB), PTPRB (gene 5787) (UniProt P23467). Description: NVS_ENZ_hPTPRB: NovaScreen (NVS) Enzymatic Assay for human Protein Tyrosine Phosphatase Receptor Type B (PTPRB) (AID 2283211). The method in brief:
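Recombinant human PTPRB with a fluorescent substrate, product separated by electrophoretic mobility shift; read 1 h after dosing. Primary screen in duplicate at 25 uM; actives then retested in concentration series; loss of signal versus DMSO.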

Test [16] has as its target human Rho Associated Coiled-coil Containing Protein Kinase 1 (ROCK1), ROCK1 (gene 6093) (UniProt Q13464). Description: NVS_ENZ_hROCK1: NovaScreen (NVS) Enzymatic Assay for human Rho Associated Coiled-coil Containing Protein Kinase 1 (ROCK1) (AID 2283214). The gist of the method:
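Compounds first run in duplicate at 25 uM against recombinant human ROCK1, then followed in concentration series. Kinase activity was read 1 h post-dosing by fluorescence with mobility-shift separation, as signal loss relative to DMSO.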

Test [17] addresses Serine/threonine-protein phosphatase PP1-alpha catalytic subunit (Homo sapiens) (UniProt P62136). Description: NVS_ENZ_hPPP1CA: NovaScreen (NVS) Enzymatic Assay for human Protein Phosphatase 1 Aatalytic subunit Alpha (PPP1CA) (AID 2283200). The gist of the method:
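Chemicals were first screened in duplicate at 25 uM, and those passing threshold (e.g. 30% inhibition) were run as concentration series to 50 uM. Cell-free recombinant protein, 1.33 h read, fluorescent substrate/product mobility-shift detection, normalised to DMSO.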

For test [18], the target named is human Protein Tyrosine Phosphatase Receptor Type M (PTPRM), PTPRM (gene 5797) (UniProt P28827). As to the kind of experiment: NVS_ENZ_hPTPRM: NovaScreen (NVS) Enzymatic Assay for human Protein Tyrosine Phosphatase Receptor Type M (PTPRM) (AID 2283215). The method in brief: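 Read-out is fluorescence after electrophoretic separation of substrate and product, taken 1.33 h post-dosing with recombinant enzyme. Compounds screened at 25 uM in duplicate, then concentration series for actives; activity as signal loss relative to DMSO.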

In test [19] the target is human Matrix Metalloproteinase-9 (MMP9), MMP9 (gene 4318) (UniProt P14780). As to the kind of experiment: NVS_ENZ_hMMP9: NovaScreen (NVS) Enzymatic Assay for human Matrix Metalloproteinase-9 (MMP9) (AID 2283190).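 Note: cell-free recombinant MMP9 protease activity read by fluorescent substrate signal; active means inhibition seen as loss of fluorescence signal versus DMSO.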 The gist of the method: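 Cell-free recombinant MMP9 enzyme activity measured by fluorescence intensity 1 h after dosing. Primary screen in duplicate at 25 uM, actives followed in concentration series; loss of signal relative to DMSO.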

Chain of Tyrosine-protein phosphatase non-receptor type 13 (Homo sapiens) (Q12923 whole entry, looked up): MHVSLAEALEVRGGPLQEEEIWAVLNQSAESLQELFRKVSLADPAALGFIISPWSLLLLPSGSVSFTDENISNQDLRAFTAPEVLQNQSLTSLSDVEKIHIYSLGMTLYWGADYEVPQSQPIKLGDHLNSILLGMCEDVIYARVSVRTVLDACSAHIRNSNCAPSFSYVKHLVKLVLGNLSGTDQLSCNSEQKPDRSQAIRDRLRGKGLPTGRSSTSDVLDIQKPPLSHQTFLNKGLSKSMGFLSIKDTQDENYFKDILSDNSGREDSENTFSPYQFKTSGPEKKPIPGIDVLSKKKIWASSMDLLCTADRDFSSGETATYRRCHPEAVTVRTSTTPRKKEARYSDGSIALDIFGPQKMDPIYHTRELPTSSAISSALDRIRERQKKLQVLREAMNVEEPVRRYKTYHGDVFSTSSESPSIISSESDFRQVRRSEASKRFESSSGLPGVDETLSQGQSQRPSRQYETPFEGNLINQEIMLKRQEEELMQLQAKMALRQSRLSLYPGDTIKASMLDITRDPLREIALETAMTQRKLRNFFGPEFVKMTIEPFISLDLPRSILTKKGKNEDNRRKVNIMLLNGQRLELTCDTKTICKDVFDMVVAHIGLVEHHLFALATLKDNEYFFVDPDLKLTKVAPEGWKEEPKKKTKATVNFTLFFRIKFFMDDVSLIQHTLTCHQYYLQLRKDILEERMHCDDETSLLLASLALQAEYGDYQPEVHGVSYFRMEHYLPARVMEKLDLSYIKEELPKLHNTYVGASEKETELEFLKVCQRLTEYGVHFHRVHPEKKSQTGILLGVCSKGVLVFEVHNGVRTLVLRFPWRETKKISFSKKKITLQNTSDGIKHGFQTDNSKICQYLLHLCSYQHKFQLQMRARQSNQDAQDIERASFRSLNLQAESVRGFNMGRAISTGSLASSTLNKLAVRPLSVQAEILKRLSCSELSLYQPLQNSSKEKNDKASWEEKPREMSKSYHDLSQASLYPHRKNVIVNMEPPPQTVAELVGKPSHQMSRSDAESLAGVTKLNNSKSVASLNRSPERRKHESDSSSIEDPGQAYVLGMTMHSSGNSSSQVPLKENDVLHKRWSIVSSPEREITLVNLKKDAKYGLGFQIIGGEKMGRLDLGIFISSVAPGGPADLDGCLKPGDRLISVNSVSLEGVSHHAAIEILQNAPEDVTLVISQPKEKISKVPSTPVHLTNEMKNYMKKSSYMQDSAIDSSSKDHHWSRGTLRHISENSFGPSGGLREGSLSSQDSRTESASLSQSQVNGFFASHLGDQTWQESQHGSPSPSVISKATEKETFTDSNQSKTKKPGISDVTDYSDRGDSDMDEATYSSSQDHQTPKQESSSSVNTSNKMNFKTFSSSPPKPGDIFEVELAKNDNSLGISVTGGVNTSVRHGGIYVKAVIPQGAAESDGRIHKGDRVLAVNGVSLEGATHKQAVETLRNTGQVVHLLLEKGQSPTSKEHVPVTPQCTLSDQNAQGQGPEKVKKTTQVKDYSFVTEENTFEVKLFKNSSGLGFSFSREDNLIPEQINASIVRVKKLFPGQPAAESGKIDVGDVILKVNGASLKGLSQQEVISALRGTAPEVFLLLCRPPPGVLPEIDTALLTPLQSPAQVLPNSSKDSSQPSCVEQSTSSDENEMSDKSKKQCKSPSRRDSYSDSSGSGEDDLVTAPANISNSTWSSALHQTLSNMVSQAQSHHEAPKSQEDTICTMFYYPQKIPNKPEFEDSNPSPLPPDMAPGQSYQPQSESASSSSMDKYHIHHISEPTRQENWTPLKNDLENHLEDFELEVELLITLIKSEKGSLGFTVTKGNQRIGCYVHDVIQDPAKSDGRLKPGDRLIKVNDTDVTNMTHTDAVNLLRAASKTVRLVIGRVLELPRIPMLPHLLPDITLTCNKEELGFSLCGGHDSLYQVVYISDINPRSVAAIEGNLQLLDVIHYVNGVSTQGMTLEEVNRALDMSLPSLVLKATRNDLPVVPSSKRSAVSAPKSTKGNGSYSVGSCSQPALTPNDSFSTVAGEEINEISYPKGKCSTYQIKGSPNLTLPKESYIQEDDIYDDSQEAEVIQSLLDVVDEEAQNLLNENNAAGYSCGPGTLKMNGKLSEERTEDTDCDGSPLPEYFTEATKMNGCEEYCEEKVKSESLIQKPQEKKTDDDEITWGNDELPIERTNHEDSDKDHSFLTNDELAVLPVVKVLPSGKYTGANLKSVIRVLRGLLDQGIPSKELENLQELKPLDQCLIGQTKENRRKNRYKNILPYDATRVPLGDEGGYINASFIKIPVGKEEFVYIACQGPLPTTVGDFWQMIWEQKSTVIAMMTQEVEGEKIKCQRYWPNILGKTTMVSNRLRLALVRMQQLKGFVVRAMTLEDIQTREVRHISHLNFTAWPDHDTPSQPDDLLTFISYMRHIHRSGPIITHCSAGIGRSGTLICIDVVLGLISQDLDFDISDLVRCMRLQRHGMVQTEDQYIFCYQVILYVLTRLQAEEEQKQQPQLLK
Chain of human Phosphodiesterase 4A1 (PDE4A1), PDE4A (gene 5141) (P27815 whole entry, looked up): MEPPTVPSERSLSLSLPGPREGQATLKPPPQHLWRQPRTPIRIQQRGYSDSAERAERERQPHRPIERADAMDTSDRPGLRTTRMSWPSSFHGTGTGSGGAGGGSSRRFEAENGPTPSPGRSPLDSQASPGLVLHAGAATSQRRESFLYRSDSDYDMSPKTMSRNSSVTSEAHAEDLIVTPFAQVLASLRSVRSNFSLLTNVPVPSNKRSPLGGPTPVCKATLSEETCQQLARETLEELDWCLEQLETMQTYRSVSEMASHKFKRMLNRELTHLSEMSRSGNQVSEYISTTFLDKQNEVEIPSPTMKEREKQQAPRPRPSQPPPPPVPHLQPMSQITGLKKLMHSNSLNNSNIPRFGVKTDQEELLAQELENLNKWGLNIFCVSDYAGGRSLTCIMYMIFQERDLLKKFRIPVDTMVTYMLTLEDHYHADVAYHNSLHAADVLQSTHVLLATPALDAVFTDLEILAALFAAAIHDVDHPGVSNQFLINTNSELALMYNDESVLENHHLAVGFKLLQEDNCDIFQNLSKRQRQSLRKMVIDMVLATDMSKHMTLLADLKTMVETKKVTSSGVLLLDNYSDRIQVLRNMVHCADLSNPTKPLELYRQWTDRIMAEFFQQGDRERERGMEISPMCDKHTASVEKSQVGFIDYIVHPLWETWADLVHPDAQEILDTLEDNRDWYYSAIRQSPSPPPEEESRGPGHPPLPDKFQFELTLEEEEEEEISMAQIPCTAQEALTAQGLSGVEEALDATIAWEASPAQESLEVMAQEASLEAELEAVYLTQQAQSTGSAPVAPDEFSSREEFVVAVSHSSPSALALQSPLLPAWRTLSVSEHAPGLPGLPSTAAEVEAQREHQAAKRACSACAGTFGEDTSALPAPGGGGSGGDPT
Chain of human Protein Tyrosine Phosphatase Non-receptor Type 6 (PTPN6), PTPN6 (gene 5777) (P29350 whole entry, looked up): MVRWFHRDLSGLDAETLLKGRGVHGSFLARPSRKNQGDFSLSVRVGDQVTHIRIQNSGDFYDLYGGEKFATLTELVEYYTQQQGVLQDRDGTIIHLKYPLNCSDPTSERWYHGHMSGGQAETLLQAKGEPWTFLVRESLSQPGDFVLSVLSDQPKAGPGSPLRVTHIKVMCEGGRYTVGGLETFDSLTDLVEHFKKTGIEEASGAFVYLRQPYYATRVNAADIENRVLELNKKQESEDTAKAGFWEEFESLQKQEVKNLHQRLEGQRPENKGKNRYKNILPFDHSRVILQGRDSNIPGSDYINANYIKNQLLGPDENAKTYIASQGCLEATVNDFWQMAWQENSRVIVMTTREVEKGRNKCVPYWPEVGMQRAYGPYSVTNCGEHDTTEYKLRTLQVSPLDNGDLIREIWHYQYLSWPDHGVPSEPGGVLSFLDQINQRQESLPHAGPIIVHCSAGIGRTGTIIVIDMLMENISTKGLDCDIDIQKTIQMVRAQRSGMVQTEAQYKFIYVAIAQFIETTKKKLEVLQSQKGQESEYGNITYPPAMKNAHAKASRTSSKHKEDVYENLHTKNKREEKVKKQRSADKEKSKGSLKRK

In the case of `N#CSCSc1nc2ccccc2s1`, the outcome in test [1] and in test [2] was inactive.

Turning to `S=C(S)NCCNC(=S)S.[Mn+2].[S-]C([S-])=NCCN=C([S-])[S-].[Zn+2]`, the half-maximal activity concentration (AC50) was 3.82 µM (active) and 3.7 µM (active) and 10.6 µM (active) in [3]; 20.5 µM (active) in test [4]; 12.5 µM (active) and 14.2 µM (active) in [5]; 2.41 µM (active) and 17.6 µM (active) in test [6]; 6.63 µM (active) and 14.6 µM (active) in test [1]; 830 nM (active) and 1.81 µM (active) in test [7]. In addition, the AC50 is 463 nM (active) and 603 nM (active) in test [8]; 486 nM (active) and 1.35 µM (active) in test [9]; 3.5 µM (active) and 7.66 µM (active) and 4.12 µM (active) in test [10]; 25 µM (active) in [11]; 183 nM (active) and 38.9 nM (active) in [12]; 419 nM (active) and 26.1 nM (active) in test [13]. For the same molecule, the AC50 in [14] was 3.57 µM (active) and 30.5 µM (active); in test [15], 22.4 nM (active) and 4.12 µM (active); in test [2], 1.38 µM (active) and 1.98 µM (active). The call in test [5], in test [1], in test [2] and in test [16] was inactive.

In the case of `O=C(Nc1ccc([N+](=O)[O-])cc1Cl)c1cc(Cl)ccc1O`, the molecule was classed as inactive in [17] and in test [18]. Moreover, the AC50 in test [10] is 18.7 µM (active).

On to `CCNc1nc(N)nc(Cl)n1`, for which, in test [3], the AC50 was 25 µM (active). Also, the call in test [15] was inactive.

With `CCCN(CCC)c1c([N+](=O)[O-])cc(C(F)(F)F)c(N)c1[N+](=O)[O-]`, the molecule was classed as inactive in test [9], in [12], in [14] and in test [18]. Besides, the concentration at half-maximal activity (AC50) in [13] is 19.9 µM (active).

In the case of `COc1nc(C)nc(NC(=O)NS(=O)(=O)c2ccccc2OCCCl)n1`, the half-maximal activity concentration (AC50) in [19] is 4.32 µM (active). The result in test [12], in test [13] and in [18] was inactive.

As to `CCCN(CCC)C(=O)SCC`, the result in test [15] was inactive.

For `S=C([S-])NCCNC(=S)[S-].[Mn+2]`, the call in [19] and in [1] was inactive. Also, the AC50 was 16.7 µM (active) in test [3]; 25 µM (active) in [4]; 25 µM (active) in test [6]; 831 nM (active) in test [7]; 144 nM (active) in [8]; 479 nM (active) in test [9]. Moreover, the concentration at half-maximal activity (AC50) in [10] is 0.594 µM (active); in [11], 13.8 µM (active); in test [12] it was 3.5 nM (active); in test [13] it was 0.00231 µM (active); in test [14] it was 34.7 µM (active); in test [15], 465 nM (active). Also, the concentration at half-maximal activity (AC50) was 6.35 µM (active) in test [2] and 8.13 µM (active) in [18].

As to `O=C(c1ccc(O)cc1O)c1ccc(O)cc1O`, the call in test [4] was inactive. Also, the AC50 in test [5] was 22 µM (active).

Source of the values: PubChem BioAssay (EPA / NIEHS).
